Data on five compounds can be found in PubChem BioAssay.

Test [1] is described as follows: small molecules captured by biotinylated probe aFSTL3 – biochemical, small-molecule microarray, fluorescence 635/667, stem cell growth factor project, primary screen (AID 1064).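 Note: measures binding of the biotinylated anti-FSTL3 antibody to printed compounds.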 Particulars: higher = more signal.
Test [2] can be described thus: binders from COS7 lysate, DM2A8 probe, primary screen, torsin A project, cell lysate, small-molecule microarray, fluorescence 635/667 (AID 1065). The note with it: higher = more signal, COS7 lysate expressing mutant human TOR1A.
The nature of test [3]: small molecules captured by biotinylated probe aFGF2 – biochemical, small-molecule microarray, fluorescence 635/667, stem cell growth factor project, primary screen (AID 1067).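 Note: measures binding of biotinylated aFGF2 protein to printed compounds on slides; z-score merges feature fluorescence and signal-to-noise across triplicate slides.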 The note with it: higher = more signal.
Test [4] in a line: small molecules captured by biotinylated probe aFGF10 – biochemical, small-molecule microarray, fluorescence 635/667, stem cell growth factor project, primary screen (AID 1071).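 Note: score merges 667 nm spot intensity and signal to noise from triplicate slides.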 Particulars: higher = more signal.
Test [5] concerns the target Neurogenic locus notch homolog protein 2 (Homo sapiens) (UniProt Q04721). As to the kind of experiment: small molecules binding Notch2 protein – biochemical, small-molecule microarray, 635 nm fluorescence, stem cell growth factors, primary screen (AID 1073). The note with it: higher = more signal.
The target in test [6] is Pro-neuregulin-1, membrane-bound isoform (Homo sapiens) (UniProt Q02297). Put plainly: small molecules binding neuregulin-1 protein – biochemical, small-molecule microarray, fluorescence 635/667, psychiatric disease protein project, primary screen (AID 1075).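 Note: score combines 667 nm spot fluorescence with signal to noise.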 The note with it: NRG1 binding, 635 nm fluorescence, higher = more signal.
Sequence of Pro-neuregulin-1, membrane-bound isoform (Homo sapiens) (Q02297 whole entry, looked up, the tested form may be a part, canonical isoform): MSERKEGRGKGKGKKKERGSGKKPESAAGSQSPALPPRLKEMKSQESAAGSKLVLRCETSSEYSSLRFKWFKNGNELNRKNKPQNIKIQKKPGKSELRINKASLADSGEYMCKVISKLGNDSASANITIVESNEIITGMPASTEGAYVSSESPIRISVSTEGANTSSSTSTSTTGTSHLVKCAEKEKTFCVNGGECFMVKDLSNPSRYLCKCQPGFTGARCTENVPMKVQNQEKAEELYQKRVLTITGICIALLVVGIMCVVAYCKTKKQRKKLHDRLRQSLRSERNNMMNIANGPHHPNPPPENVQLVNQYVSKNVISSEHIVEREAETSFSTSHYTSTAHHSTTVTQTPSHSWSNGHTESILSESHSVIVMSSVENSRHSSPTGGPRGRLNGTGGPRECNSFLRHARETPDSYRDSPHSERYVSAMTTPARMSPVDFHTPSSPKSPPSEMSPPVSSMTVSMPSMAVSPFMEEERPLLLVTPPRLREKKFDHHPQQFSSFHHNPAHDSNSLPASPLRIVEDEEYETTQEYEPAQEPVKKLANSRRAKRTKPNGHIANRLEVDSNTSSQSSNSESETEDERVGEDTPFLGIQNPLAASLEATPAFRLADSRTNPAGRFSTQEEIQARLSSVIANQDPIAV
Test [7] relates to Neuregulin-1 EGF-like domain. As to the kind of experiment: small molecules binding NRG1 EGF domain – biochemical, small-molecule microarray, 635 nm fluorescence, primary screen (AID 1081).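 Note: binding of the protein to compounds printed on small-molecule microarray slides.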 The note with it: higher = more signal.
The nature of test [8]: FRG1 expression reporter modulators in myotubes – cell-based, C2C12 myotubes, firefly/Renilla luciferase, luminescence, FRG1 inhibition for FSHD, primary screen (AID 1084). Particulars: FRG1 promoter luciferase, higher = more signal, called active from +8 up or from −8 down.
Test [9] is described as follows: small molecules captured by biotinylated probe aFST – biochemical, small-molecule microarray, fluorescence 635/667, stem cell growth factor project, primary screen (AID 1086).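 Note: score merges 667 nm fluorescence with signal-to-noise of each printed compound spot.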 Particulars: higher = more signal.
Test [10] is described as follows: binders of probe aHhip on microarray, primary screen, stem cell growth factor project, biochemical, small-molecule microarray, fluorescence 635/667 (AID 1087).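 Note: score merges spot fluorescence at 667nm with spot signal to noise ratio.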 The note with it: higher = more signal.
Test [11] concerns PRMT1 (protein arginine N-methyltransferase 1). As to the kind of experiment: small molecules binding arginine methyltransferase PRMT1 – biochemical, small-molecule microarray, 635 nm fluorescence, primary screen (AID 1088).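 Note: binding of Prmt1 protein to compounds spotted on small-molecule microarray slides.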 The note with it: higher = more signal.
The nature of test [12]: growth effects on S. cerevisiae YJM789 – YJM789 clinical isolate, OD600, 24 h, basal, primary screen (AID 1089).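 Note: growth of clinical yeast isolate S. cerevisiae YJM 789 seeded 1000 cells per well; test concentration not given here.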 The note with it: higher = more signal, called active from +8 up or from −8 down.
Test [13] in a line: S. pombe growth modifiers, basal conditions – strain 972, OD600, 24 h, no modulator, primary screen (AID 1090).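 Note: basal condition with compound alone and no growth modifier present; test concentration not given here.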 Particulars: S. pombe 972 growth, higher = more signal, called active from +8 up or from −8 down.
A short description of test [14]: budding yeast growth modifiers under rapamycin – strain BY4716, OD600, 96 h, primary screen (AID 1091). Note: test concentration not given here. The note with it: S. cerevisiae BY4716 + rapamycin, higher = more signal, called active from +8 up or from −8 down.
In test [15] the target is Torsin-1A-interacting protein 2 (Homo sapiens) (UniProt Q8NFQ8). As to the kind of experiment: small molecules binding lysate-expressed LULL1 – cell lysate, human LULL1 lysate, 635/667 nm fluorescence, primary screen (AID 1092).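 Note: probe is lysate of COS7 cells overexpressing human LULL1; score merges per-feature 667 nm fluorescence with signal-to-noise.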 Particulars: small-molecule microarray, hLULL1 lysate binding, 635 nm fluorescence; higher = more signal.
Sequence of Torsin-1A-interacting protein 2 (Homo sapiens) (Q8NFQ8 whole entry, looked up): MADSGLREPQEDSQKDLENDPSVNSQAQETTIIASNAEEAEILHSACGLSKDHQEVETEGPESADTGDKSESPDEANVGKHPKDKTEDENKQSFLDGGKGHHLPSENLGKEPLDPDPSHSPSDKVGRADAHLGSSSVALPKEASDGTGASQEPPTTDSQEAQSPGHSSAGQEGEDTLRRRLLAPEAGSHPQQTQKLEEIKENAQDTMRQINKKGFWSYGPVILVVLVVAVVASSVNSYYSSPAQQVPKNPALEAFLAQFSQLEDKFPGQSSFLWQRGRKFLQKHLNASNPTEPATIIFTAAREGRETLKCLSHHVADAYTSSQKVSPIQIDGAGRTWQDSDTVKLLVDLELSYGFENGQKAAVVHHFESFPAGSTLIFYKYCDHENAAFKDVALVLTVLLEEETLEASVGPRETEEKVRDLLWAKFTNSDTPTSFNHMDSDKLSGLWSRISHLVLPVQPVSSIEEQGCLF
The nature of test [16]: optical density change of DRC41 E. coli – strain DRC41, OD650, 24 h, E. coli filamentation project, primary screen (AID 1093).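 Note: MC1000 strain lacking acrAB efflux and sulA so SOS filamentation is blocked; test concentration not given here.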 Particulars: E. coli DRC41 growth, higher = more signal, called active from +8 up or from −8 down.
Test [17] can be described thus: probe aLefty2 binding to arrayed compounds – biochemical, biotinylated probe, 635/667 nm fluorescence, primary screen (AID 1094).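 Note: score merges spot fluorescence near 667 nm with spot signal-to-noise ratio.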 The note with it: small-molecule microarray, higher = more signal.
Test [18] concerns Noggin (protein binding on small-molecule microarray). Put plainly: small molecules binding Noggin protein – biochemical, 635/667 nm fluorescence, primary screen (AID 1095).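 Note: score merges 667 nm feature fluorescence with signal to noise over triplicate slides.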 The note with it: 635 nm fluorescence, higher = more signal.
Test [19] addresses Neurogenic locus notch homolog protein 3 (Homo sapiens) (UniProt Q9UM47). As to the kind of experiment: small molecules binding NOTCH3 protein – biochemical, 635/667 nm fluorescence, primary screen (AID 1096). Particulars: small-molecule microarray, 635 nm fluorescence, higher = more signal.
Test [20] in a line: probe aEGFR binding to arrayed compounds – biochemical, biotinylated probe, 635/667 nm fluorescence, primary screen (AID 1097).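 Note: probe is a biotinylated anti-EGFR antibody binding compounds printed on slides; score combines fluorescence near 667 nm and signal to noise of each spot.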 Particulars: small-molecule microarray, higher = more signal.

Calls of active or inactive are those of the source.

Sequence of Neurogenic locus notch homolog protein 3 (Homo sapiens) (Q9UM47 whole entry, looked up): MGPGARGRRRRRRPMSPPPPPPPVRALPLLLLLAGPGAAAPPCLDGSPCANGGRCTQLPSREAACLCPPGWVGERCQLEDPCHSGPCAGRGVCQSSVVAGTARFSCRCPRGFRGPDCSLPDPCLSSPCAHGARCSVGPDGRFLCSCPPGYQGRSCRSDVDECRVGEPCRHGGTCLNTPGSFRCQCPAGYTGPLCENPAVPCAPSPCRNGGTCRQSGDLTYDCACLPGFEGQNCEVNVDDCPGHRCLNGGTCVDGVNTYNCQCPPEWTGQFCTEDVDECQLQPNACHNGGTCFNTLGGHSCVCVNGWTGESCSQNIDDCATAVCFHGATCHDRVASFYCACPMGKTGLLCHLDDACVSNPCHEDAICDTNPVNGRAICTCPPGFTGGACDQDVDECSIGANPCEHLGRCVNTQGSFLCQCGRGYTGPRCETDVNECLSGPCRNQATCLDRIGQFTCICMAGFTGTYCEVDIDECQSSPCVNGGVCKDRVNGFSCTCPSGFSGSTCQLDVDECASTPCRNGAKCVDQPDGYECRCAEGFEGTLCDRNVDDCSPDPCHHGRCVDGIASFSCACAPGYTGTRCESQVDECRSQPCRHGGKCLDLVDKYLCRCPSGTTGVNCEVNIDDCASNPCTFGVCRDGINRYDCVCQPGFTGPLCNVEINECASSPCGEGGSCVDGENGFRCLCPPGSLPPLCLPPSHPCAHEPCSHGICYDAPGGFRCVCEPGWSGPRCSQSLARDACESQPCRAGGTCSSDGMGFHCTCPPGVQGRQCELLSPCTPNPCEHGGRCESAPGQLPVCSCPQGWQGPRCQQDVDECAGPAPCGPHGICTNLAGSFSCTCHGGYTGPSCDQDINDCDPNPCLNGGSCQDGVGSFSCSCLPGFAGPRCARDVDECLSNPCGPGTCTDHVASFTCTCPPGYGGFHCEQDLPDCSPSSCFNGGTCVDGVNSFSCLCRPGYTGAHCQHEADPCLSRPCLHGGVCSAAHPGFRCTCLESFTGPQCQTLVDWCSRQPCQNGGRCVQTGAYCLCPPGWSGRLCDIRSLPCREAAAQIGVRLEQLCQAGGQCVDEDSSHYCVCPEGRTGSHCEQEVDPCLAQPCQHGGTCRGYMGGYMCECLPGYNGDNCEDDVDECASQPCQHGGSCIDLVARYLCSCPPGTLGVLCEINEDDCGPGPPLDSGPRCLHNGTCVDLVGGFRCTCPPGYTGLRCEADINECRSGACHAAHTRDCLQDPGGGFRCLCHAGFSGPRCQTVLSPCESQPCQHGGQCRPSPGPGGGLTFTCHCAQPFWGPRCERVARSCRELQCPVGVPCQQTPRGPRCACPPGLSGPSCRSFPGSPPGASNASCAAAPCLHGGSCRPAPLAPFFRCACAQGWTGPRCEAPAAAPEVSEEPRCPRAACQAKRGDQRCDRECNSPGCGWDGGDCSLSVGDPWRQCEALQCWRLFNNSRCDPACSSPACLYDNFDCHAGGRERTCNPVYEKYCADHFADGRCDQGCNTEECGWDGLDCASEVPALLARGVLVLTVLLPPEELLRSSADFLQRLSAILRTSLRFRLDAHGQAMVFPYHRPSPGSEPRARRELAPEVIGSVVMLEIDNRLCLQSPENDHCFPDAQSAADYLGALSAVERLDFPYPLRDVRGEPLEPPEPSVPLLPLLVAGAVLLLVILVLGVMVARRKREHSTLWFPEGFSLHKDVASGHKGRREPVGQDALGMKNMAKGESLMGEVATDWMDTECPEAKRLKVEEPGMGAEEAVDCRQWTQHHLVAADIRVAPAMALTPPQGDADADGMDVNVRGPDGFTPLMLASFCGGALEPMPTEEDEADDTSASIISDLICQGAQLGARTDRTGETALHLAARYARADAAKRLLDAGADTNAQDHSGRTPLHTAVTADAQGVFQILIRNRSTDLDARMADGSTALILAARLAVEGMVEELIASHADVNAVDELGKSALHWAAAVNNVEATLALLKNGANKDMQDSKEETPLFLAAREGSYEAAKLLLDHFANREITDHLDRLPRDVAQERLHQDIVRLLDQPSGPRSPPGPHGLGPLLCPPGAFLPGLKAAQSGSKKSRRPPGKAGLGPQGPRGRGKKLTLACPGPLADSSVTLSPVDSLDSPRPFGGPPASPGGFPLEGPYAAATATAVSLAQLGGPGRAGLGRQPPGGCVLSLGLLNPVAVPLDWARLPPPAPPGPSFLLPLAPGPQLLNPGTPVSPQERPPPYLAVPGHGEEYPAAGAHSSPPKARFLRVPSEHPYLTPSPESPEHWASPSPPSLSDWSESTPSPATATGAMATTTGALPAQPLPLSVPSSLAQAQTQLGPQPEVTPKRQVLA

Consider `CCOC(=O)C[C@H]1[C@H](OC(=O)c2ccc(-c3ccccc3)cc2)[C@@H](NC(=O)c2ccc3ccccc3c2)c2cc(OCCCO)ccc2N1C(=O)c1ccc2ccccc2n1`, for which the composite z-score in test [1] is -0.0093; in [2], 0.0135; in test [3], -0.06; in test [4], 0.398; in test [5], 0.676; in test [6] it was 0.706. The composite z-score in [7] was 0.15; in test [9] it was 0.426; in [10], 0.154; in test [11], 1.15; in test [15], 1.47; in [17] it was -0.0358. Also, the composite z-score in test [18] was 0.372; in test [19] it was 0.895; in [20], 0.0167. The z-score in test [8] was 0.247 (inactive); in test [12] it was -0.72 (inactive); in test [13], -0.918 (inactive); in test [14] it was 0.592 (inactive); in test [16], -0.56 (inactive).
On to `CCOC(=O)C1=C[C@@H](c2ccccc2)N(S(=O)(=O)c2ccc(C)cc2)[C@H]1c1cccc(Cl)c1`, for which the composite z-score in test [1] came out at 0.266; in [2] it was 1.81; in test [3], 0.085; in [4], 0.885; in test [5], 1.58; in test [6], 1.34. In addition, the composite z-score in test [7] is 0.991; in test [9], 1.02; in test [10], -0.0919; in test [11], 1.57; in test [15], 2.67; in test [17] it was 0.268. Moreover, the composite z-score in test [18] came out at 0.688; in [19] it was 1.07; in [20], 0.143. Besides, the z-score in test [8] is -2.98 (inactive); in test [12], 0.962 (inactive); in test [13], 1.71 (inactive); in [14] it was 2.24 (inactive); in test [16], -0.913 (inactive).
In the case of `COCCOC(=O)N1C(=O)[C@@]2(c3cc(C#CC4(O)CCCCCC4)ccc31)[C@H](C(N)=O)[C@H]1C(=O)O[C@H](c3ccccc3)[C@H](c3ccccc3)N1[C@@H]2c1ccccc1OCCO`, the composite z-score in test [1] amounted to 0.591; in test [2], 1.71; in [3], 0.121; in test [4], 0.859; in test [5], 1.25; in test [6], 0.735. Further, the composite z-score in test [7] was 1.3; in [9], 0.239; in test [10] it was 0.141; in test [11], 1.54; in test [15], 2.49; in [17], -0.484. Further, the composite z-score in [18] turned out to be 1.09; in test [19] it was 1.08; in test [20] it was 0.445. Also, the z-score was 0.129 (inactive) in [8]; 1.53 (inactive) in test [12]; -0.0153 (inactive) in test [13]; 4.1 (inactive) in [14]; 0.58 (inactive) in test [16].
With `CC(=O)n1cc(C(O)C2C=CC3C(=O)N(Cc4ccccc4)C(=O)C3N2n2cnnc2)c2ccccc21` (stereo not given), the composite z-score in test [1] was -0.317; in [2], 0.47; in test [3], -0.0218; in test [4] it was -0.0821; in test [5], 0.145; in [6] it was -0.0307. Besides, the composite z-score in test [7] is 0.351; in test [9] it was 0.426; in test [10], -0.268; in test [11], 0.77; in [15], 1.23; in test [17], -0.0858. In addition, the composite z-score in [18] is -0.415; in [19], 0.193; in test [20] it was 0.728. Moreover, the z-score in test [8] is 0.186 (inactive); in [12], -0.423 (inactive); in test [13], 0.552 (inactive); in test [14], 0.192 (inactive); in test [16] it was -0.901 (inactive).
For the compound `O=C1O[C@@H](c2ccccc2)[C@@H](c2ccccc2)N2[C@@H](c3ccccc3OCCO)[C@]3(C(=O)Nc4ccc(C#CCCO)cc43)[C@@H](C(=O)N3CCN(c4ncccn4)CC3)[C@H]12`, the composite z-score in [1] is -0.132; in test [2] it was -0.167; in test [3] it was -0.0004; in test [4] it was 0.608; in test [5], 1.34; in [6] it was 1.56. Further, the composite z-score in [7] is 1.13; in test [9] it was 0.29; in [10], -0.069; in test [11], 1.55; in test [15], 2.93; in test [17] it was -0.0708. Also, the composite z-score was 0.207 in [18], 0.59 in test [19] and -0.0858 in [20]. The z-score was -2.32 (inactive) in test [8]; 1.75 (inactive) in [12]; -0.631 (inactive) in test [13]; 3.99 (inactive) in test [14]; 0.935 (inactive) in [16].
